High-throughput results from PubChem BioAssay.
3CLpro inhibitor: SARS-CoV 3CLpro protease inhibition. recombinant SARS-CoV 3CLpro, quenched FRET peptide cleavage. inhibition, % at 6 µM. actives 0.14% (n = 290,000). AID 1706; in the data active means inhibition above about 12%
FadD28 FP inh: blocks FadD28 binding to the bisubstrate probe; fluorescence polarization; inhibition, % at 12.5 µM; actives 0.22% (n = 360,000); in the data active means inhibition above about 8.5%, passing the limit was not always enough
Mtb FBA inh: Mtb fructose-bisphosphate aldolase inhibition. purified M. tuberculosis FBA, fluorescence read-out. inhibition, % at 1 µM. actives 2.3% (n = 360,000). AID 588726;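 further: 0% = vehicle and 100% = reference inhibitor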
Target sequence (P9WQA3 whole entry, looked up): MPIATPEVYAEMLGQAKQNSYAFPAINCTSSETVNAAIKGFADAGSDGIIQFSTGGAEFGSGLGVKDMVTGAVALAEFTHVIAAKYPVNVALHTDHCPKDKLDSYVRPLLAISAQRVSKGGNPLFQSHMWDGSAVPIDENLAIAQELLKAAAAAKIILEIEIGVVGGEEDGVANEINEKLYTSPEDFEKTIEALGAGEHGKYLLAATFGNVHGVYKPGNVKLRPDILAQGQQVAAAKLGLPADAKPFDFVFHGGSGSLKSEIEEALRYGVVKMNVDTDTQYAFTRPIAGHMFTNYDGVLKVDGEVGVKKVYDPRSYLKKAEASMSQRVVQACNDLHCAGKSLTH
GDH-TPI counter-1: inhibits GDH-TPI coupling enzymes, artifact for Mtb FBA screen; GDH-TPI coupled enzyme counterscreen, NADH absorbance; inhibition, % at 4.8 µM; actives 1.2% (n = 360,000); AID 588335; in the data active means inhibition above about 30%;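 further: 0% = DMSO wells and 100% = wells lacking the enzyme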
Mtb BioA inh: BioA (M. tuberculosis) enzyme inhibition; inhibition, % at 9.99 µM; purified M. tuberculosis BioA enzyme, plate reader; actives 0.096% (n = 360,000); in the data active means inhibition above about 40%
Mtb FBA inh conf: Mtb FBA inhibition, confirmed | shares compounds with Mtb FBA inh | purified M. tuberculosis FBA, fluorescence read-out | inhibition, % at 1 µM | actives 78% (n = 5,600) | AID 651616;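 further: 0% = vehicle wells and 100% = reference inhibitor wells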
GDH-TPI counter-2: GDH-TPI inhibition counter-screen for FBA inhibitors; shares compounds with Mtb FBA inh; AID 652141; actives 81% (n = 5,600); GDH-TPI coupled enzyme counterscreen, fluorescence; inhibition, % at 1 µM; in the data active means inhibition above about 10%
GDH-TPI DR: inhibits GDH-TPI coupling enzymes in dose response; shares compounds with Mtb FBA inh; GDH-TPI coupled enzyme assay, fluorescence, artifact counterscreen; IC50, µM; actives 79% (n = 170); AID 652145; call rule not given here
Active calls of the source: *; · = not tested or not shown; + = active, no number. The list is not random: actives were taken first. Their share in the collection is about 3.1%. Unless noted, no stated cut-off is given here; in the data, active means inhibition above about 27%; inactive means the rest.

SMILES	3CLpro inhibitor	FadD28 FP inh	Mtb FBA inh	GDH-TPI counter-1	Mtb BioA inh	Mtb FBA inh conf	GDH-TPI counter-2	others
CNC(=O)C1Cc2c(-c3ccc4c(c3)OCO4)ccnc2O1 (configuration not stated)	·	0.2	59.7*	5.8	9.4	96.8*	76.5*
CCCNS(=O)(=O)c1cccc(C(=O)OCc2cc(=O)oc3cc(OC)ccc23)c1	-0.2	-1.3	38.0*	11.1	-1.1	76.4*	58.8*
COc1ccc(S(=O)(=O)N(CCCN2CCCC2=O)Cc2cc3c(C)cc(C)cc3[nH]c2=O)cc1	-1.8	-2.1	32.6*	28.6	2.2	13.3	7.9	GDH-TPI DR=>10
COc1ccc(-c2cc3nc(-c4ccccc4)cc(N4CCN(C(C)=O)CC4)n3n2)cc1	·	-4.5	69.7*	20.6	-0.7	2.3	1.4
O=C(NCC1CC1)C1Cc2c(-c3ccc4c(c3)OCO4)ccnc2O1 (configuration not stated)	·	-0.6	54.1*	11.7	1.8	138.0*	94.5*
Cn1cc(C(=O)N2CCC3(CC2)OCCO3)c2c3ccccc3n(C)c2c1=O	7.3	-0.3	39.8*	15.7	·	79.2*	58.7*
CCc1ccc(C(=O)C[n+]2cccc3cc(OC)ccc32)cc1	-6.6	-1.9	40.5*	6.5	-1.0	25.6	19.6*
Cc1cccc(Cn2c(-c3ccc[nH]c3=O)nc3ccccc32)c1	3.9	-0.6	100.9*	12.4	-0.3	+	+
CCCc1nc2ccc(N)cc2c(=O)n1Cc1ccccc1Cl	-0.1	-2.0	27.9*	0.8	-0.5	105.3*	83.2*
COc1ccc2nc(-c3ccccc3)cc(C(=O)OCC(=O)N3CCCCC3)c2c1	·	-0.3	87.0*	0.5	-0.5	+	+
C[C@@H]1CCCCO[C@@H](CN(C)Cc2ccc(C(F)(F)F)cc2)[C@@H](C)CN([C@@H](C)CO)C(=O)c2cc(NS(=O)(=O)c3cn(C)cn3)ccc2O1	·	·	·	·	2.3	·	·
C[C@H]1CN([C@@H](C)CO)S(=O)(=O)c2ccc(-c3cccc(C#N)c3)cc2O[C@H]1CN(C)C(=O)c1ccc(F)cc1	·	·	·	·	1.1	·	·
CCCn1c(-c2ccc(OC)cc2)nc2ccccc21	-1.2	-9.1	9.4	4.1	1.8	·	·
COc1ccc(-c2cc(C(=O)O)c3sc(N4CCCCC4)nc3n2)cc1OC	-2.0	1.0	93.8*	20.4	-1.1	109.2*	67.4*
O=C(N[C@@H]1CC[C@@H](CCNS(=O)(=O)c2ccccc2)O[C@H]1CO)c1cccc(F)c1	·	·	·	·	20.1	·	·
C[C@H](O)C#Cc1cnc2c(c1)C(=O)N([C@@H](C)CO)C[C@@H](C)[C@@H](CN(C)C(=O)c1ccccc1F)O2	·	·	·	·	0.1	·	·
CCCCNc1c(-c2ccc(-c3ccc(OC)cc3)c(OC)c2)nc2ccccn12	·	-0.7	72.8*	22.9	1.0	82.3*	59.3*
COc1ccc(NC(=O)N(C)C[C@H]2OCCCC[C@@H](C)Oc3ccc(NC(=O)C4CCCCC4)cc3C(=O)N([C@@H](C)CO)C[C@H]2C)cc1	·	·	·	·	-0.4	·	·
O=C(CCCN1C(=O)c2cccc3cccc(c23)C1=O)NC1CCS(=O)(=O)C1 (configuration not stated)	4.9	-2.5	39.7*	9.3	·	56.2*	56.5*
NC(=O)N/N=C/c1ccc(N2CCOCC2)s1	-0.9	-1.4	1.5	24.8	·	·	·
COc1ccc(C2CC(c3ccccc3O)=NN2C(=O)c2ccccc2)cc1OC (configuration not stated)	5.2	-1.3	-0.8	17.6	1.0	·	·
CCCN(CC(=O)Nc1ccccc1C)C(=O)/C=C/c1cccs1	-2.5	-2.7	-0.7	25.9	-0.9	·	·
CCCCCCSc1cc(-c2nc3ccc(C)cn3c2NCc2ccccc2)ccc1OC	·	-0.9	28.5*	10.9	-1.7	188.5*	135.6*
C[C@@H]1CN([C@@H](C)CO)C(=O)c2cc(NC(=O)C3CCCCC3)ccc2O[C@H]1CN(C)C(=O)Nc1cccc2ccccc12	·	·	·	·	0.7	·	·
CC(C)NC(=O)N(C)C[C@@H]1Oc2ccc(NC(=O)Nc3ccc4c(c3)OCO4)cc2C(=O)N([C@H](C)CO)C[C@H]1C	·	·	·	·	-0.8	·	·
SMILES	3CLpro inhibitor	FadD28 FP inh	Mtb FBA inh	GDH-TPI counter-1	Mtb BioA inh	Mtb FBA inh conf	GDH-TPI counter-2	others
CCCCc1cc(=O)oc2cc(C)cc(OCC(=O)N[C@@H](CSCc3ccccc3)C(=O)O)c12	2.9	-2.2	45.8*	9.8	3.0	128.4*	99.2*
CC(C)CC(c1nnnn1C(C)C)N1CCN(c2cccc(Cl)c2)CC1 (configuration not stated)	3.3	-3.0	42.4*	-4.5	0.5	+	+
COc1ccccc1C1C2=C(CCCC2=O)N(CC(=O)O)C2=C1C(=O)CCC2	-2.6	-1.1	40.4*	4.6	-2.2	-2.3	-2.4
CC(C)NC(=O)Nc1ccc2c(c1)CC(=O)N([C@H](C)CO)C[C@H](C)[C@@H](CN(C)Cc1ccc(Oc3ccccc3)cc1)O2	·	·	·	·	0.3	·	·
COc1cc2c(cc1O)C=[N+](Cc1cc3c(cc1Br)OCO3)CC2	·	·	·	·	3.1	·	·
COCCN1CCn2c(nc3cc(NC(=O)c4cccs4)ccc32)C1	3.0	-1.9	-0.1	23.9	7.6	·	·
CCCOc1ccc(-c2cn3ccccc3n2)cc1	2.5	-2.5	30.2*	3.5	·	54.8*	37.6*
Cc1cc(=O)oc2cc(OCC(=O)N3C[C@H]4C[C@@H](C3)c3cccc(=O)n3C4)ccc12	1.4	-3.2	5.6	-5.6	0.1	·	·
C[C@@H]1CN([C@@H](C)CO)S(=O)(=O)c2ccc(C#CC(C)(C)O)cc2O[C@@H]1CN(C)C	·	·	·	·	-2.1	·	·
CCCNC(=O)Nc1ccc2c(c1)C(=O)N(C)C[C@@H](OC)[C@H](C)CN(C(=O)C1CCOCC1)[C@@H](C)CO2	·	·	·	·	3.5	·	·
COc1cc(C2Nc3ccccc3C(=O)N2c2ccccc2)ccc1O (configuration not stated)	-3.0	0.1	19.4	17.4	2.2	·	·
CCCCCCSc1cccc(-c2nc3ccc(C)cn3c2NC2CCCCC2)c1	·	1.6	4.3	6.0	-0.2	·	·
O=C(NC1CCC(O)CC1)c1cc(-c2ccco2)nc2ccccc12 (configuration not stated)	-1.0	0.0	62.5*	3.2	·	53.3*	37.8*
CC1CC2(CCCCC2)Nc2c1ccc1ccccc21 (configuration not stated)	-2.5	-3.3	14.1	6.0	2.4	·	·
C[C@@H]1CCCCO[C@@H](CN(C)Cc2ccc3c(c2)OCO3)[C@H](C)CN([C@H](C)CO)C(=O)c2cc(NC(=O)Nc3ccccc3)ccc2O1	·	·	·	·	-1.3	·	·
COc1ccc(C(=O)NC(=C(Cl)Cl)S(=O)(=O)c2ccc(C)cc2)cc1	8.6	-7.8	-1.2	-15.5	-0.2	·	·
CCCCNc1c(-c2ccc(SC(C)CC)c(OC)c2)nc2ccc(C)cn12 (configuration not stated)	·	-0.5	47.6*	13.8	1.3	35.3*	26.6*
